Only some compounds are listed: those with a hit (about 0.54% of all), similar ones and a draw of the others.
RmlCD inh 1536: M. tuberculosis RmlC/RmlD inhibition. P9WH09+P9WH11. RmlC+RmlD coupled enzyme assay, percent inhibition; primary screen in compound mixtures. inhibition, % at 3.6 µM. 0.03% of 160,000 active. AID 1533; in the data active = inhibition mostly above about 34%, no sharp cut-off; inconclusive = no clear call, values can overlap the other calls; inactive = mostly below about 22%
Target sequence (P9WH09 whole entry, looked up): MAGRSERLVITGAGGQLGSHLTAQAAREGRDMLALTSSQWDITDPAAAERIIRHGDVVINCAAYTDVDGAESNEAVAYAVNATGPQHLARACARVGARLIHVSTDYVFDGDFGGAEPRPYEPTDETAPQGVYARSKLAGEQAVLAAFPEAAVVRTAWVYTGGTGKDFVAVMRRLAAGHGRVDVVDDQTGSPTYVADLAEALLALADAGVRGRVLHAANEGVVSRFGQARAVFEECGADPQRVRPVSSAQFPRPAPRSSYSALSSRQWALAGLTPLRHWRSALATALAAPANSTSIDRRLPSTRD
Target sequence (P9WH11 whole entry, looked up): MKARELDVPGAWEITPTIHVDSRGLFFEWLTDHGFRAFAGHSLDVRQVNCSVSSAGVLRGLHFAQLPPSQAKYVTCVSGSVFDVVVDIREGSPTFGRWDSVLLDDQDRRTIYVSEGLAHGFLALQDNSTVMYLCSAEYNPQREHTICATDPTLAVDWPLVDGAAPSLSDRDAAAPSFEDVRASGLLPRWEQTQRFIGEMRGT
VHR inh abs: blocks human VHR1 dual specificity phosphatase; P51452; recombinant VHR phosphatase, pNPP absorbance; inhibition, % at 13.3 µM; 0.52% of 290,000 active; AID 1654; in the data active = inhibition above about 50%
A number is an active result.

How did O=C(COC(=O)c1cccnc1)Nc1ccc(F)cc1 do in these assays?
VHR inh abs: inactive

What do the screens show for `CCCCC(=O)Nc1c(-c2cccc(OC)c2)c(=O)c2ccccc2n1C`?
VHR inh abs: 58.2

Results for COc1ccc(C(=O)OCCc2ccc(O)cc2)cc1 ?
VHR inh abs: inactive

Results for c1ccc(Nc2nc(-c3ccccc3)nc3ccccc23)cc1 ?
VHR inh abs: inactive

How did CN(Cc1nc(-c2ccncc2)no1)S(=O)(=O)c1ccc(Cl)cc1 do in these assays?
VHR inh abs: 51

Results for CC(C)Oc1ccc(CNC(=O)Cn2ccc3cc(S(=O)(=O)N4CCCC4)ccc32)cc1 ?
VHR inh abs: 53

What do the screens show for `CCOC(=O)COc1cccc2c(=O)n(CC(=O)N3CCC(C)CC3)ccc12`?
VHR inh abs: inactive

Results for O=C(NCCCN1CCOCC1)c1ccc2c(c1)N(Cc1ccccc1)C(=O)c1ccccc1S2=O (stereo not drawn) ?
VHR inh abs: 60

How did CCOc1ccc(S(=O)(=O)N2CCN(c3ncccn3)CC2)cc1 do in these assays?
VHR inh abs: inactive

What do the screens show for `Cc1ccc(S(=O)(=O)N2CCC(C(=O)NCCCN3CCCCCC3)CC2)cc1`?
VHR inh abs: inactive

Results for Cc1nc(C)c(-c2csc(Nc3ccc(N)cc3)n2)s1 ?
VHR inh abs: 57.0

How did COc1ccc(/C=C/c2nnc(NC(=O)CSc3ccc(C)cc3)s2)cc1 do in these assays?
VHR inh abs: inactive

How did COc1ccccc1C1CC(c2ccc(NS(C)(=O)=O)cc2)=NN1S(=O)(=O)c1ccccc1 (stereo not drawn) do in these assays?
VHR inh abs: inactive

How did CCc1c(C)nc2ncnn2c1NCCc1ccc(OC)c(OC)c1 do in these assays?
RmlCD inh 1536: inactive; VHR inh abs: inactive

Results for CCOc1cc(C(=O)NCCN2C(=O)S/C(=C\c3cccnc3)C2=O)cc(OCC)c1OCC ?
RmlCD inh 1536: inactive; VHR inh abs: 53

What do the screens show for `COCCNC(=O)c1ccc(C)c(NC(=O)C2=C(C)OCCS2)c1`?
VHR inh abs: inactive

Results for O=c1c(Cc2ccc(Cl)cc2)c(O)ccn1Cc1cccs1 ?
RmlCD inh 1536: inactive; VHR inh abs: 50

What do the screens show for `CCCC1CCc2c(sc(NC(=O)OCC)c2C#N)C1` (stereo not drawn)?
VHR inh abs: inactive

How did COC(=O)COc1cccc(NC(=O)c2cccs2)c1 do in these assays?
RmlCD inh 1536: inconclusive; VHR inh abs: inactive

Results for COc1cccc(CNC(=O)Cn2ccc3cc(S(=O)(=O)N4CCCC4)ccc32)c1 ?
VHR inh abs: inactive

What do the screens show for `CCOC(=O)C(CC)n1cnc2c(nnn2-c2ccc(C)cc2)c1=O` (stereo not drawn)?
RmlCD inh 1536: inactive; VHR inh abs: inactive

Results for COc1ccc(C(C(=O)NC2CCCC2)N(Cc2cccnc2)C(=O)Cc2cccs2)c(OC)c1 (stereo not drawn) ?
VHR inh abs: inactive

Results for CCCCc1nnc(NC(=O)CSCc2cc(=O)n3c(C)csc3n2)s1 ?
VHR inh abs: inactive

How did CCOc1ccc(S(=O)(=O)N2CCN(c3ccccn3)CC2)cc1 do in these assays?
VHR inh abs: 56

What do the screens show for `COc1cc(/C=C(\C#N)c2nc(-c3cc4ccccc4oc3=O)cs2)ccc1O`?
RmlCD inh 1536: inactive; VHR inh abs: inactive

Results for NC(=O)c1sc2nc3c(c(-c4ccco4)c2c1N)CCCC3 ?
VHR inh abs: inactive

What do the screens show for `COc1ccc(C(OCC2CO2)c2ccc(OC)cc2)cc1` (stereo not drawn)?
VHR inh abs: inactive

What do the screens show for `Cc1[nH]n(-c2ccccc2)c(=O)c1N=Nc1cccc(C(=O)O)c1`?
VHR inh abs: inactive

Results for CCC1CCCCN1CCCNC(=O)c1ccc(N2CCCC2=O)cc1 (stereo not drawn) ?
VHR inh abs: 55.6

What do the screens show for `O=C(CN1CCN(c2ccc(O)cc2)CC1)Nc1cc(S(=O)(=O)N2CCCC2)ccc1Cl`?
RmlCD inh 1536: inactive; VHR inh abs: inactive

Results for Cc1ccc(NCc2nnc(SCC(N)=O)n2CC2CCCO2)c(C)c1 (stereo not drawn) ?
VHR inh abs: 53

What do the screens show for `COc1cc(Nc2ccc(S(N)(=O)=O)cc2)c([N+](=O)[O-])nc1[N+](=O)[O-]`?
VHR inh abs: inactive

How did FC(F)Oc1ccc(NC(=S)NCc2ccccc2)cc1Cl do in these assays?
VHR inh abs: inactive

How did COc1ccccc1CNC(=O)CCC(=O)n1ncc2cc(C)ccc21 do in these assays?
VHR inh abs: inactive

What do the screens show for `CC(NC(=S)NC1CCCCC1)c1ccc(C(C)(C)C)cc1` (stereo not drawn)?
VHR inh abs: inactive

How did CCN1C(=O)[C@@H]2Cc3c([nH]c4ccccc34)C(c3ccc(OC)cc3)N2C1=S (stereo partly drawn) do in these assays?
VHR inh abs: inactive

How did CN(C(=O)COC(=O)c1cc([N+](=O)[O-])ccc1N1CCCC1)C1CCS(=O)(=O)C1 (stereo not drawn) do in these assays?
RmlCD inh 1536: inactive; VHR inh abs: 51

What do the screens show for `Cc1cc(C)cc(OCC(=O)Nc2ccc3c(c2)OCCO3)c1`?
RmlCD inh 1536: inactive; VHR inh abs: inactive

How did CCN(CC)S(=O)(=O)c1ccc2c(c1)oc(=O)n2CC(=O)NC1CCCCC1 do in these assays?
VHR inh abs: inactive

How did Cc1ccccc1Nc1c(F)c(F)c(F)c(F)c1C(=O)O do in these assays?
RmlCD inh 1536: inactive; VHR inh abs: inactive

How did Brc1ccc(-c2csc(NNC3=NCCCCC3)n2)cc1 do in these assays?
VHR inh abs: inactive

How did Cc1ccccc1N=C1NC(=O)/C(=C/c2cccn2-c2cccc(C(=O)O)c2)S1 do in these assays?
RmlCD inh 1536: inactive; VHR inh abs: 56.3

What do the screens show for `O=C(Nc1ccon1)c1ccc(S(=O)(=O)N2CCOCC2)cc1`?
VHR inh abs: inactive

Results for Cc1cccc(OCC(=O)NCCNC(=O)c2ccncc2)c1 ?
VHR inh abs: 60

What do the screens show for `O=C(NC(Cc1ccccc1)C(=O)O)OCC1c2ccccc2-c2ccccc21` (stereo not drawn)?
VHR inh abs: 53

Results for COc1ccc(CN(CC(=O)NCc2ccccc2)C(=O)CCC(=O)Nc2cc(C)ccn2)cc1 ?
VHR inh abs: 52

Results for Cc1cc(=O)[nH]c(N2CCN(Cc3ccccc3)CC2)n1 ?
RmlCD inh 1536: inactive; VHR inh abs: inactive

What do the screens show for `O=C1NC2(CCCCC2)N=C1c1ccc(Br)cc1`?
VHR inh abs: 54.7

How did Cc1ccc(NC(=S)Nc2cccc3cnccc23)cc1C do in these assays?
VHR inh abs: inactive

How did Cc1cc(F)ccc1NC(=S)NC1CCCC1 do in these assays?
VHR inh abs: inactive

What do the screens show for `O=C(NCC(=O)N(c1ccc(F)cc1)C(C(=O)NC1CCCC1)c1cccnc1)c1cccs1` (stereo not drawn)?
RmlCD inh 1536: inactive; VHR inh abs: inactive

Results for CCC1C(=O)NCCN1C(=O)c1ccc(OC)c(OC2CCN(C(C)=O)CC2)c1 (stereo not drawn) ?
VHR inh abs: inactive

What do the screens show for `COc1ccc(C(=O)OCC[N+]2(C)CCOCC2)cc1`?
RmlCD inh 1536: inactive; VHR inh abs: 53

Results for C#CCN(C(=O)c1ccc(OC2CCN(C(=O)CCOC)CC2)cc1)C1CCCCC1 ?
VHR inh abs: 52.8

Results for COc1cc(/C=N/NC(=O)c2cc(C)oc2C)cc(OC)c1OC ?
VHR inh abs: inactive

Source: PubChem (several laboratories)
